Screening data from PubChem.
Hits are enriched below; roughly 6.5% of the tested compounds scored in any of these assays.
Fluor 339 460 = intrinsic fluorescence of library compounds, ex339/em460 – biochemical, MLSMR library, data from DPM-DC assay, artefact control, profiling panel. fluorescence fold increase at 10 µM. compound autofluorescence, ex339/em460 nm, NADH buffer; hits give high values; 1 = no-compound wells, NADH background. actives 5.5% (n = 65,000). AID 709;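 active = at 10 µM, mean starting fluorescence two-fold or more over control wells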;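 also: signal is the first read of a kinetic run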
A340 absorber = absorbance at 340 nm. 65,000 tested, under 10 active. fold change at 10 µM. compound absorbance at 340 nm, fold over control;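 active = at 10 µM dose, initial 340 nm absorbance at least 2 fold that of control wells; inactive = change under 2 fold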;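 also: initial absorbance extrapolated from kinetic A340 decline of NADH oxidation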
DPM-DC inhibit = inhibitors of Streptococcus pneumoniae diphosphomevalonate decarboxylase. AID 556. purified DPM-DC, PK/LDH coupled NADH fluorescence. actives 0.49% (n = 65,000). calls only at 10 µM;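 active = the 320 compounds with the highest percent inhibition in the single-dose primary screen, excluding strongly autofluorescent ones, cut at about 32% in these data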;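 also: kinetic rate of NADH fluorescence loss reporting ADP formed by the decarboxylase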
Spn MK inh = blocks S. pneumoniae mevalonate kinase; inhibition, % at 10 µM; AID 555; actives 0.48% (n = 65,000); purified MK, PK/LDH-coupled NADH absorbance 340 nm;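 active = ranked among the strongest by inhibition in the single 10 µM screen, a fixed top-ranked set picked for dose follow-up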
Spn PMK inh = blocks S. pneumoniae phosphomevalonate kinase; purified PMK, PK/LDH-coupled NADH absorbance 340 nm; inhibition, % at 10 µM; actives 0.49% (n = 65,000);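 active = top-ranked compounds by inhibition in the single 10 µM screen, taking a fixed number of the strongest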
NADH enzymes = inhibitors of enzymes used to reach an NAD/NADH endpoint; coupled PK/LDH NADH assays, four targets; IC50, µM (series often up to 10 µM); actives 0.02% (n = 65,000);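 active = single-dose screening hits from any of four coupled enzyme assays that gave an IC50 when retested across doses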;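 also: the DPM-DC format reads NADH fluorescence rather than 340 nm absorbance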
Hits are given with their value.

c1csc(-c2nc3ccccc3[nH]2)c1 was read as Fluor 339 460 3.6, A340 absorber inactive, Spn MK inh inactive, Spn PMK inh inactive and NADH enzymes inactive.
Screening O=C(COC(=O)CCC(=O)c1cccs1)Nc1ccc(S(=O)(=O)N2CCOCC2)cc1 returned Fluor 339 460 inactive, A340 absorber inactive, DPM-DC inhibit inactive, Spn MK inh inactive, Spn PMK inh inactive and NADH enzymes inactive.
CCn1c(=O)c2cc(C(=O)NCc3cccs3)sc2c2ccccc21 was read as Fluor 339 460 inactive, A340 absorber inactive, DPM-DC inhibit inactive, Spn MK inh inactive, Spn PMK inh inactive and NADH enzymes inactive.
For CC(OC(=O)c1cccs1)C(=O)NCC1CCCO1 (configuration not stated) the results were Fluor 339 460 inactive, A340 absorber inactive, DPM-DC inhibit inactive, Spn MK inh inactive, Spn PMK inh 25 and NADH enzymes inactive.
Screening Cc1cc(N/C=C2\CCCCC2=O)no1 returned Fluor 339 460 inactive, A340 absorber inactive, DPM-DC inhibit inactive, Spn MK inh inactive, Spn PMK inh inactive and NADH enzymes inactive.
Screening Cc1ccc2c(c1)c1ncnc(N3CCC4(CC3)OCCO4)c1n2C returned Fluor 339 460 3.71, A340 absorber inactive, Spn MK inh inactive, Spn PMK inh inactive and NADH enzymes inactive.
For CCCCC(CC)Cn1c2nc3ccccc3nc2c2c(=N)oc(C)nc21 (configuration not stated) the results were Fluor 339 460 2.4, A340 absorber inactive, Spn MK inh inactive, Spn PMK inh inactive and NADH enzymes inactive.
Screening O=C(c1coc(=O)c(Br)c1)N1CCCc2ccccc21 returned Fluor 339 460 2.4, A340 absorber inactive, Spn MK inh inactive, Spn PMK inh inactive and NADH enzymes inactive.
For O=C1CC(=O)CC(c2ccccc2Cl)C1 the results were Fluor 339 460 inactive, A340 absorber inactive, DPM-DC inhibit inactive, Spn MK inh inactive, Spn PMK inh inactive and NADH enzymes inactive.
Screening Cc1ccc(CNc2oc(-c3ccco3)nc2C#N)cc1 returned Fluor 339 460 2.1, A340 absorber inactive, Spn MK inh inactive, Spn PMK inh inactive and NADH enzymes inactive.
CCOC(=O)CCc1c(C)c2ccc(OC(C)C(=O)OCC)c(C)c2oc1=O (configuration not stated) was read as Fluor 339 460 3.77, A340 absorber inactive, Spn MK inh inactive, Spn PMK inh inactive and NADH enzymes inactive.
Screening O=C(Nc1ccc2nn(-c3ccccc3)nc2c1)c1cccnc1 returned Fluor 339 460 inactive, A340 absorber inactive, DPM-DC inhibit inactive, Spn MK inh inactive, Spn PMK inh inactive and NADH enzymes inactive.
Screening CN(C)CCNC(=O)C(C(=O)c1ccc(F)cc1)n1ccccc1=O (configuration not stated) returned Fluor 339 460 inactive, A340 absorber inactive, DPM-DC inhibit inactive, Spn MK inh inactive, Spn PMK inh inactive and NADH enzymes inactive.
For Cc1ccc(CN2CCN(CC(=O)NCc3ccc(Cl)cc3)C2=O)cc1 the results were Fluor 339 460 inactive, A340 absorber inactive, DPM-DC inhibit inactive, Spn MK inh inactive, Spn PMK inh inactive and NADH enzymes inactive.
CCn1c(SCC(=O)c2ccccc2)nc2c(c1=O)SC(C)C2 (configuration not stated) was read as Fluor 339 460 inactive, A340 absorber inactive, DPM-DC inhibit inactive, Spn MK inh 40, Spn PMK inh inactive and NADH enzymes inactive.
For CCNC(=O)NC(=O)COC(=O)c1ccccc1SCC(=O)NC(=O)NCC the results were Fluor 339 460 2.1, A340 absorber inactive, Spn MK inh inactive, Spn PMK inh inactive and NADH enzymes inactive.
CCCCC(CC)C(=O)Nc1ccccc1C(=O)NC(C)C (configuration not stated) was read as Fluor 339 460 inactive, A340 absorber inactive, DPM-DC inhibit inactive, Spn MK inh inactive, Spn PMK inh inactive and NADH enzymes inactive.
Cn1c(=O)n(C)c2cc(/C=N/n3cnnc3)ccc21 was read as Fluor 339 460 2.8, A340 absorber inactive, DPM-DC inhibit inactive, Spn MK inh inactive, Spn PMK inh inactive and NADH enzymes inactive.
`O=c1[nH]c(CSc2nnc(-c3ccncc3)n2Cc2ccco2)nc2ccccc12` gave Fluor 339 460 inactive, A340 absorber inactive, DPM-DC inhibit inactive, Spn MK inh inactive, Spn PMK inh inactive and NADH enzymes inactive.
